Anesthetic bind: qHTS Assay for Identification of Novel General Anesthetics; AID 485281, 2010; Potency, µM (series often up to 77.5 µM), without a hit: top-dose activity change, negative = displacement, hits mostly inhibitors; Ferritin light chain (Equus caballus), P02791; actives 0.074% (n = 350,000); apoferritin/1-aminoanthracene competitive binding, fluorescence; also: potency is read from the fitted curve at half-maximal effect; % is scaled to controls: 0 for no effect and ±100 for the full control effect; nearly all actives have a fitted effect of over 20% in size
Target sequence (P02791 2-175 limits assumed): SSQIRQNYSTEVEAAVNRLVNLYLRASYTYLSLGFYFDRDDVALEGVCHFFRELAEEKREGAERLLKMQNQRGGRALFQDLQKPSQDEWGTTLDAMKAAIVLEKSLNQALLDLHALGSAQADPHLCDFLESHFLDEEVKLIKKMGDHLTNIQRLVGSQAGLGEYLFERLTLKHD
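Concentration-response curves derived by four-parameter Hill fitting of normalized fluorescence, where compounds displaced 1-AMA from 10 uM horse apoferritin following a brief 10 min room-temperature incubation; propofol titration acted as positive control.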
Glioma ERSR ind: qHTS for Inducers of the Endoplasmic Reticulum Stress Response (ERSR) in Human Glioma: qHTS | Potency, µM, inactives show at the highest dose activation, most hits filed as activators | U87-MG GRP78 promoter luciferase reporter, 16 h | AID 602332, 2012 | actives 0.02% (n = 420,000); also: potency is read from the fitted curve at half-maximal effect; series mostly up to about 76 µM; % of control where 0% means no effect; nearly all actives have a fitted effect of over 35% in size
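Stably transfected U87-MG human glioma cells carrying a GRP78-based luminescent sensor were seeded at 1000 cells/well, pin-dosed with compounds and incubated 16 h. Luciferase reagent was then added, and end-point luminescence was read after 10 min at room temperature.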
ALOX12 inh: Primary qHTS assay for inhibitors of human arachidonate 12S-lipoxygenase (ALOX12): Round 2; Polyunsaturated fatty acid lipoxygenase ALOX12 (Homo sapiens), P18054; purified 12hLO, xylenol orange hydroperoxide absorbance; Potency, µM (series often up to 108 µM), inactives show top-dose activity change, negative = inhibition, most hits filed as inhibitors; actives 1.1% (n = 580,000); also: potency is read from the fitted curve at half-maximal effect; % is scaled to controls: 0 for no effect and ±100 for the full control effect
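Purified human 12hLO (150 nM final) in 25 mM Hepes, 0.01% Triton X-100, pH 7.0 was preincubated 15 min at room temperature with compound. Then 40 uM arachidonic acid was added, 30 min. Hydroperoxide was read by Fe-XO absorbance ratio 573/405 nm.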
TrxR1 inh: qHTS Assay for Inhibitors of Mammalian Selenoprotein Thioredoxin Reductase 1 (TrxR1): qHTS | Thioredoxin reductase 1, cytoplasmic (Rattus norvegicus), O89049 | recombinant rTrxR1, NADPH fluorescence consumption, selenite substrate | Potency, µM (titrated, usually from 114 µM), without a hit: at the top dose activity change, negative = inhibition, hits mostly inhibitors | actives 1% (n = 390,000); also: potency is read from the fitted curve at half-maximal effect; % is scaled to controls: 0 for no effect and ±100 for the full control effect; nearly all actives have a fitted effect of over 65% in size
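Rat TrxR1 (90 nM in the dispensed reagent) was pre-reduced with 400 uM NADPH for 5 min at room temperature, then incubated with compound for 15 min. After 400 uM selenite was added, NADPH fluorescence (Ex 340/Em 450 nm) was followed for 8 min.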
TrxR1 substrate: qHTS Assay for Substrates of Mammalian Selenoprotein Thioredoxin Reductase 1 (TrxR1): qHTS; Potency, µM (top dose mostly 114 µM), for the others: at the top dose activity change, negative = substrate turnover; Thioredoxin reductase 1, cytoplasmic (Rattus norvegicus), O89049; actives 0.01% (n = 390,000); AID 588456, 2011; purified TrxR1 substrate turnover, NADPH consumption readout; also: potency is read from the fitted curve at half-maximal effect; % is scaled to controls: 0 for no effect and ±100 for the full control effect; nearly all actives have a fitted effect of over 50% in size
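Rat TrxR1, dispensed at 90 nM, was prereduced with 400 uM NADPH (final) for 5 min at ~22 deg C, then incubated with compound 15 min before 400 uM selenite. A first-read NADPH fluorescence drop versus no-compound background flagged substrates.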
mIDH1 inhibitor: qHTS for Inhibitors of mutant isocitrate dehydrogenase 1 (IDH1): qHTS; Isocitrate dehydrogenase [NADP] cytoplasmic (Homo sapiens), O75874; IDH1-R132H enzyme, NADPH consumption, diaphorase/resazurin fluorescence; Potency, µM (highest dose often 76.6 µM), for the others: at the highest dose activity change, negative = inhibition, actives largely listed as inhibitors; actives 0.093% (n = 390,000); also: potency is read from the fitted curve at half-maximal effect; % is scaled to controls: 0 for no effect and ±100 for the full control effect; nearly all actives have a fitted effect of over 65% in size
Target sequence (O75874 whole entry R132H, stated change not applied): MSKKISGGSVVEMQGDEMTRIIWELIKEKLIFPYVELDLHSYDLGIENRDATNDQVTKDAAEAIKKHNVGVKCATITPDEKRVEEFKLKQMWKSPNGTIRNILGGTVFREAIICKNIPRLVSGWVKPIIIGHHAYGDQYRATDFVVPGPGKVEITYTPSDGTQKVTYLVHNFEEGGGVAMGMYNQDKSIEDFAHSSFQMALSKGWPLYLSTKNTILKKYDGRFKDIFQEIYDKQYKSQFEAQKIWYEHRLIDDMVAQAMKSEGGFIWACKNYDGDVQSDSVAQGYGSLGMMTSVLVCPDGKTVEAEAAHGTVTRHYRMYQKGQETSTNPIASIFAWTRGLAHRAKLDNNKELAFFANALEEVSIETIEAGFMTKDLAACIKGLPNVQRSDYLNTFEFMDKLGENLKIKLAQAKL
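IDH1-R132H (0.5 ug/mL) preincubated 30 min with compound, then NADPH (0.016 mM) and alpha-KG (2 mM) added; 80 min at RT, pH 7.5. Remaining NADPH coupled via diaphorase/resazurin to fluorescence (540/590 nm); concentration-response curves normalized to no-enzyme control.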
IDH1 autofl: qHTS for Inhibitors of mutant isocitrate dehydrogenase 1 (IDH1): Cherrypicks Autofluorescence Interference | AID 623980, 2012 | inhibition of signal, % at 51.2 µM | 750 tested, under 10 active | shares compounds with mIDH1 inhibitor | Resorufin detection reagent fluorescence interference, cell-free;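 also: 0% = wells with normal resorufin and full inhibition = wells lacking resorufin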
IDH1 WT: qHTS for Inhibitors of mutant isocitrate dehydrogenase 1 (IDH1): Cherrypicks in WT IDH1. actives 9% (n = 750). shares compounds with mIDH1 inhibitor. Potency, µM (highest dose often 115 µM), for inactives: top-dose activity change, negative = inhibition, most hits filed as inhibitors. AID 623995, 2012. WT IDH1 enzyme, NADPH diaphorase/resazurin fluorescence;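 also: potency is read from the fitted curve at half-maximal effect; 0% = full WT IDH1 enzyme control and full inhibition = no enzyme wells; nearly all actives have a fitted effect of over 55% in size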
Target sequence (O75874 whole entry, looked up): as the sequence (O75874 whole entry R132H, stated change not applied) above, with H132R counted along it
IDH1 R132H conf: qHTS for Inhibitors of mutant isocitrate dehydrogenase 1 (IDH1): Confirmation of Cherrypicks. shares compounds with mIDH1 inhibitor. IDH1 R132H enzyme, NADPH diaphorase/resazurin fluorescence. Potency, µM (titrated, usually from 76.6 µM), for inactives: at the top dose activity change, negative = inhibition, actives largely listed as inhibitors. actives 83% (n = 750); also: potency is read from the fitted curve at half-maximal effect; nearly all actives have a fitted effect of over 50% in size
The depositor's hits bear a star; ? = inconclusive; / = no result shown; [ ] = another dose, or the depositor's remark. Compounds with a hit are over-represented: about 1.7% of the library has one in this group of screens. Calls follow the shape of the dose curve; as a rule, active = well fitted curve in the direction sought with a large enough effect; inconclusive = small, poorly fitted or top-dose-only effect, or another doubt; inactive = no such curve, though single readings can be large; an effect the other way counts as inactive or inconclusive.

SMILES | Anesthetic bind | Glioma ERSR ind | ALOX12 inh | TrxR1 inh | TrxR1 substrate | mIDH1 inhibitor | IDH1 autofl | IDH1 WT | IDH1 R132H conf
COc1ccc(N2CCN(CC(=O)c3ccccc3)CC2)cc1 | -6% | 3% | / | ? | 4% | 1% | / | / | /
CC(=O)C1=C(c2ccc(Cl)c(Cl)c2)N(C(C)=O)n2cnnc2S1 | -3% | 2% | -27% | ? | 6%[57.1 µM] | 45µM* | -9 | 432% | 20µM*
Cc1nnsc1NC(=O)OCc1ccc(C(C)(C)C)cc1 | -12% | 4% | 121% | 15% | -3% | ? | 3 | 2% | -3%
Cc1cc(NC(=O)CCC(=O)N(c2ccc(F)cc2)C(C(=O)NC2CCCC2)c2ccccc2)no1 (centres undefined) | -11% | -3% | -18% | 11% | 4% | ? | 2 | 5% | 40µM*
Cc1cc(C)cc(OCCSc2nc(-c3ccc(C(C)(C)C)cc3)nc3cc(=O)[nH]n23)c1 | ? | -4% | -5% | ? | 123%[57.1 µM] | ? | -5 | ? | 25µM*
CCc1nc(N2CCN(C(=O)CCl)CC2)c2c3c(sc2n1)CC(C)CC3 (centres undefined) | -21% | -14% | 14% | 22µM* | 5% | ? | -7 | 50µM* | 10µM*
N#CC1C(=O)NC(c2ccccc2)=CC1c1ccccc1 (centres undefined) | / | -2% | -9% | 3%[2.29 µM] | 12%[57.1 µM] | 52µM* | -6 | 160% | 45µM*
Cc1ccc(C2C(C(=O)c3cccs3)=C(O)C(=O)N2CCN2CCOCC2)o1 (centres undefined) | 3% | 1% | -7% | ? | 2%[57.1 µM] | 1% | / | / | /
COc1cccc(CCC(=O)N2CCC(c3n[nH]c(=O)n3-c3ccc(C)cc3)CC2)c1 | / | / | -5% | / | / | / | / | / | /
CCN(CC)c1ccc(-c2nn3c(-c4n[nH]c5c4CCC5)nnc3s2)cc1 | 312% | 1% | 76% | -1%[57.1 µM] | 37%[57.1 µM] | ? | 2 | -2% | 40µM*
Cc1ccc(CSC2=Nc3ccccc3C3=NC(CCC(=O)NCCc4ccccc4)C(=O)N23)cc1 (centres undefined) | ? | -2% | -1% | 10%[57.1 µM] | 7%[57.1 µM] | ? | 1 | 4% | -9%
O=C(O)c1[nH]c2ccccc2c1C(c1cc(Br)ccc1O)c1c(C(=O)O)[nH]c2ccccc12 | -9% | -3% | ? | -7% | 1% | 41µM* | 11 | 71µM* | 25µM*
C=CS(=O)(=O)c1c2cc(OC)ccc2nc2ccc(OC)cc12 | / | -12% | -27% | 1.3µM* | 13%[57.1 µM] | ? | 2 | 28µM* | 10µM*
O=C(c1ccco1)N1CCN(c2c(-c3ccccc3)c3cc(Cl)ccc3[nH]c2=O)CC1 | -4% | -5% | ? | ? | 12% | ? | -7 | -2% | 22µM*
COc1ccc(C2CC(=O)C(c3ccccc3OC)=CN2Cc2ccccc2)cc1 (centres undefined) | / | / | -6% | / | / | / | / | / | /
Cc1ccc(SCC(=O)c2c(C)nc3cc(C)ccn23)cc1 | -14% | 1% | -4% | 18% | -2% | 13% | / | / | /
Cc1cc(N(CCO)CCO)ccc1C(c1ccc(N(CCO)CCO)cc1C)c1ccccc1Cl | 0% | -8% | ? | -15% | -12% | 26µM* | 7 | ? | 7.1µM*
O=C(CCNc1ccc(F)cc1)c1cc2ccccc2o1 | -6% | -12% | ? | ? | 12%[57.1 µM] | 0% | / | / | /
CCC(NC(=S)NCc1ccc(F)cc1)c1ccc(C)cc1 (centres undefined) | -14% | -8% | ? | 8% | -5% | -7% | / | / | /
Cc1cccc(N2CCN(S(=O)(=O)c3ccc4c(c3)C(C(C)C)C(=O)N4)CC2)c1C (centres undefined) | 0% | -1% | -22% | 28% | -4% | 40µM* | 3 | 6% | 22µM*
S=c1[nH]nc(COc2ccccc2)n1/N=C/c1ccc(Cl)c(Cl)c1 | 0% | 3% | -28% | 18% | 4% | -2% | / | / | /
CCC(=O)N(CCC(Cc1ccccc1)c1ccc2c(c1)OCO2)Cc1ccccc1F (centres undefined) | 65% | -2% | -2% | -19% | -1% | ? | -5 | 8% | 14µM*
COc1ccc(N=C2S/C(=C\c3ccc(OC(C)C(=O)O)c(OC)c3)C(=O)N2CCc2c[nH]c3ccccc23)cc1 (centres undefined) | -7% | -3% | ? | 1% | -4% | ? | -2 | ? | 28µM*
CC(=O)c1cccc(NCC(=O)c2ccc(C)c([N+](=O)[O-])c2)c1 | -9% | 0% | ? | 6% | 8% | 16µM* | 4 | 259% | 40µM*
Cc1ccccc1N=C1c2cc([N+](=O)[O-])ccc2-c2ncccc21 | -9% | 3% | -8% | -13% | -10% | ? | -2 | 0% | 22µM*
COc1ccc(CNC(=O)CSc2nnc(C)n2C2CCCCC2)cc1 | / | / | 6% | / | / | / | / | / | /

From PubChem BioAssay
